Experiments:
Experiment in all cases: DAPPL (digital affinity profiling via proximity ligation, sequencing); 10 mM Tris-HCl pH 7.5, 50 mM NaCl, 1 mM DTT, 4% glycerol, room temperature, 30 min; GST-TFs on glutathione beads, 16-mer random dsDNA library, 0.1% formaldehyde crosslink after washing; high values mean tight binding
FLI1 = molecular target: T1, FLI1 (Homo sapiens, UniProt Q01543 1-452); settings: protein: recombinant; tags: N-terminal GST; dsDNA, one strand shown
T1 sequence: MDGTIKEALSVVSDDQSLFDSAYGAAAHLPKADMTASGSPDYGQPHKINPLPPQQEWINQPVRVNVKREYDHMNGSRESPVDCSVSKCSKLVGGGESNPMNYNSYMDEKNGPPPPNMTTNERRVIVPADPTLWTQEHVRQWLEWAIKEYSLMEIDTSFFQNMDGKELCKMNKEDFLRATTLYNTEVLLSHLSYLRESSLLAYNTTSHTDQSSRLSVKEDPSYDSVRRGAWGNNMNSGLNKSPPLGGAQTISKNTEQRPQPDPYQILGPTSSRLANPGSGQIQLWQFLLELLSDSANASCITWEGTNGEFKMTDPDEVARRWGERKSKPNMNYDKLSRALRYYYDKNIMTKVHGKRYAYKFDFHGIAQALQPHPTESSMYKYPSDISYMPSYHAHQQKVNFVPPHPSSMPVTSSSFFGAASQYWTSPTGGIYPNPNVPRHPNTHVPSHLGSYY
In short: (§1)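 Human transcription factors carrying a GST fusion were produced in yeast, bound to glutathione beads, tagged with DNA barcodes and pooled together with a tag-only sample. Each pool was held with 200 nmole of a random double-stranded 16-mer DNA library in Tris/NaCl/DTT/glycerol buffer for 30 min at room temperature, then washed, crosslinked in 0.1% formaldehyde, proximity-ligated with BsaI/T4 ligase (1 h, 37 °C), PCR-amplified and sequenced on an Illumina NextSeq500. Binding signal is the read frequency of each hexamer for a given factor divided by its frequency in the tag-only sample.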

ELK1 = molecular target: T2, ELK1 (Homo sapiens, UniProt P19419 1-428); settings: protein: recombinant; tags: N-terminal GST; dsDNA, one strand shown
T2 sequence: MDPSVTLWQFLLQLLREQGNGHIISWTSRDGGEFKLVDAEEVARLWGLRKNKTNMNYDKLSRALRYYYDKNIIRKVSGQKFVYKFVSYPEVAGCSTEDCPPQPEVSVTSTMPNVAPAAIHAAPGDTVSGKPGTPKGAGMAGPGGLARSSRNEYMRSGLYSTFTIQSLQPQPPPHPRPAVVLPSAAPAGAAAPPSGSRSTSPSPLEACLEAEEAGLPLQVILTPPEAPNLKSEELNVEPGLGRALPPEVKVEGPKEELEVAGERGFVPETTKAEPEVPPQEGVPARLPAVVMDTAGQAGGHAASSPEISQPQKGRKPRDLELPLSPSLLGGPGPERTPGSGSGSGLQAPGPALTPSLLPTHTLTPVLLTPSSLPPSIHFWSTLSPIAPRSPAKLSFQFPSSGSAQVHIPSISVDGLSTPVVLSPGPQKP
In short: as §1

GABPA = molecular target: T3, GABPA (Homo sapiens, UniProt Q06546 1-454); settings: protein: recombinant; tags: N-terminal GST; dsDNA, one strand shown
T3 sequence: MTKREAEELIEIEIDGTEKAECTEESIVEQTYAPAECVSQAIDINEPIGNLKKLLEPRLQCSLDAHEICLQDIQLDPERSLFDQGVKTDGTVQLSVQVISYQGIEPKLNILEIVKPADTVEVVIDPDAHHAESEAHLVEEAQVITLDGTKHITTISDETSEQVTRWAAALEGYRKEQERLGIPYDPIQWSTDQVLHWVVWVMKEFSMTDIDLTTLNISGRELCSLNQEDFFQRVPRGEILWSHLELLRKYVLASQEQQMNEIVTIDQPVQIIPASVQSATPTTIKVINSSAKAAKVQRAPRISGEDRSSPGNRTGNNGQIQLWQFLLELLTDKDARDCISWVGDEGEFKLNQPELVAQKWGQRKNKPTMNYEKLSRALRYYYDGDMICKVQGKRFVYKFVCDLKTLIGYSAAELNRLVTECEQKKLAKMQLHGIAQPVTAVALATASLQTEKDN
In short: as §1

ERG = molecular target: T4, ERG (Homo sapiens, UniProt P11308 1-479); settings: protein: recombinant; tags: N-terminal GST; dsDNA, one strand shown
T4 sequence: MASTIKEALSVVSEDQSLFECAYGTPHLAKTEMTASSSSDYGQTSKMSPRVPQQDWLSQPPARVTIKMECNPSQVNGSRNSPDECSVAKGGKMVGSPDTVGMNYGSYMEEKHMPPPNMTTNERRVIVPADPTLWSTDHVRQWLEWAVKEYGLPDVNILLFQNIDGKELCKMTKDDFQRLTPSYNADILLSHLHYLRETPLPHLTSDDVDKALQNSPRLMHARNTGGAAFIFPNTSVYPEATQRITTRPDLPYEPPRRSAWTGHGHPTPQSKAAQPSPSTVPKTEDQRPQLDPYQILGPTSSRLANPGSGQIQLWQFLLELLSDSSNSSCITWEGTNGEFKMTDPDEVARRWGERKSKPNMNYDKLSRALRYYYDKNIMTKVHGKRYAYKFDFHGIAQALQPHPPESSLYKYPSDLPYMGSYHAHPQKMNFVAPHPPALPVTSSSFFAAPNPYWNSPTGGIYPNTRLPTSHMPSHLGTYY
In short: as §1

ELF1 = ELF1 (Homo sapiens, UniProt P32519 1-619); settings: protein: recombinant; tags: N-terminal GST; dsDNA, one strand shown
ELF1, sequence (P32519 whole entry): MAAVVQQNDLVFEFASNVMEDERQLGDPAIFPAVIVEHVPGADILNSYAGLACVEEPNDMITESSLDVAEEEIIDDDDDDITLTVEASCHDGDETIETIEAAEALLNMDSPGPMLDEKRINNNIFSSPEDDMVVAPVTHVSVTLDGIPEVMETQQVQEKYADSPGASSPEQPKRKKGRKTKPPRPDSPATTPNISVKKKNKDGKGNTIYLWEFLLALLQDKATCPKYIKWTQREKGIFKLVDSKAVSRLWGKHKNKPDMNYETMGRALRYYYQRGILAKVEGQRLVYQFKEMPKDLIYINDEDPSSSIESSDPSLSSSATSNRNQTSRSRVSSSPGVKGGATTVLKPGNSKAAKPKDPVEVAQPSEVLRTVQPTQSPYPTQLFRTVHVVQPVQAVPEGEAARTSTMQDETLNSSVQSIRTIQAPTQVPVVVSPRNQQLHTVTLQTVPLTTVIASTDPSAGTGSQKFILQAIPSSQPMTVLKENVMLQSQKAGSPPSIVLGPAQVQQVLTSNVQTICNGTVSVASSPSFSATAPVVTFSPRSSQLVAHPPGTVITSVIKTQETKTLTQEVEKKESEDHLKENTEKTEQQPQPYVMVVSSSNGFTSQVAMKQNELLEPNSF
In short: as §1

EHF = molecular target: T5, EHF (Homo sapiens, UniProt Q9NZC4 1-300); settings: protein: recombinant; tags: N-terminal GST; dsDNA, one strand shown
T5 sequence: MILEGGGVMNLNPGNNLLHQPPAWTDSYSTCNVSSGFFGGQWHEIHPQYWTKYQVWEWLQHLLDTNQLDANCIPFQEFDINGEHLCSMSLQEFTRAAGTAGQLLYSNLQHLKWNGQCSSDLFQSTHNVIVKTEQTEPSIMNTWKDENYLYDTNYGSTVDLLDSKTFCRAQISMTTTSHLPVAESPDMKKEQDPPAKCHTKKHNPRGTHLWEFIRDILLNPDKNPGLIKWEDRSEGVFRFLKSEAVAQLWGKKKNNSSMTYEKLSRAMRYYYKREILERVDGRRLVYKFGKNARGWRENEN
In short: as §1

SPI1 = SPI1 (Homo sapiens, UniProt P17947 1-270); settings: protein: recombinant; tags: N-terminal GST; dsDNA, one strand shown
In short: as §1

SPIB = SPIB (Homo sapiens, UniProt Q01892 1-262); settings: protein: recombinant; tags: N-terminal GST; dsDNA, one strand shown
SPIB, sequence (Q01892 whole entry): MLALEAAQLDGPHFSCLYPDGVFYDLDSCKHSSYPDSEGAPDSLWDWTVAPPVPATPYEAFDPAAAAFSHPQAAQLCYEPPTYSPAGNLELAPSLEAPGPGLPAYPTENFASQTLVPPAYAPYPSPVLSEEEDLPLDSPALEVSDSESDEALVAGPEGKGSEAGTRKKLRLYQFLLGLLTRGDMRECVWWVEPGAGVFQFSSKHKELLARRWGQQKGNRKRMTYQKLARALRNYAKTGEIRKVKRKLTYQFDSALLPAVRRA
In short: as §1

ELK3 = molecular target: T6, ELK3 (Homo sapiens, UniProt P41970 1-407); settings: protein: recombinant; tags: N-terminal GST; dsDNA, one strand shown
T6 sequence: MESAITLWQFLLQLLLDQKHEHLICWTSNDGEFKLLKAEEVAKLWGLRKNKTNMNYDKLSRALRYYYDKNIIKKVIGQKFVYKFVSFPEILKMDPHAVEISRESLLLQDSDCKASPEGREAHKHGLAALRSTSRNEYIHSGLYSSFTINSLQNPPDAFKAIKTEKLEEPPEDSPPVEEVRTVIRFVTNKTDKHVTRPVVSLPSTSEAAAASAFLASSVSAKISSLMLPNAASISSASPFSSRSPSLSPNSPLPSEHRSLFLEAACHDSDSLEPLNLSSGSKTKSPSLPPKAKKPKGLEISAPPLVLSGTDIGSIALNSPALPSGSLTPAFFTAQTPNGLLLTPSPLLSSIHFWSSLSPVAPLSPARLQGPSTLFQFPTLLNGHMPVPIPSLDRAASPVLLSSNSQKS
In short: as §1

FEV = molecular target: T7, FEV (Homo sapiens, UniProt Q99581 1-238); settings: protein: recombinant; tags: N-terminal GST; dsDNA, one strand shown
T7 sequence: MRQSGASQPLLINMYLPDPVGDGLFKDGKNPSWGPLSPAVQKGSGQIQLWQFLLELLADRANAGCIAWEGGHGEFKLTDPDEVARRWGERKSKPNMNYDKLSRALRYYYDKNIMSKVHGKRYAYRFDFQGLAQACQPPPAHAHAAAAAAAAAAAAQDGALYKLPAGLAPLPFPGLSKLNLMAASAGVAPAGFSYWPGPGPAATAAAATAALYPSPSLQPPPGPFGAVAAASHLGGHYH
In short: as §1

ETV5 = ETV5 (Homo sapiens, UniProt P41161 1-510); settings: protein: recombinant; tags: N-terminal GST; dsDNA, one strand shown
ETV5, sequence (P41161 whole entry): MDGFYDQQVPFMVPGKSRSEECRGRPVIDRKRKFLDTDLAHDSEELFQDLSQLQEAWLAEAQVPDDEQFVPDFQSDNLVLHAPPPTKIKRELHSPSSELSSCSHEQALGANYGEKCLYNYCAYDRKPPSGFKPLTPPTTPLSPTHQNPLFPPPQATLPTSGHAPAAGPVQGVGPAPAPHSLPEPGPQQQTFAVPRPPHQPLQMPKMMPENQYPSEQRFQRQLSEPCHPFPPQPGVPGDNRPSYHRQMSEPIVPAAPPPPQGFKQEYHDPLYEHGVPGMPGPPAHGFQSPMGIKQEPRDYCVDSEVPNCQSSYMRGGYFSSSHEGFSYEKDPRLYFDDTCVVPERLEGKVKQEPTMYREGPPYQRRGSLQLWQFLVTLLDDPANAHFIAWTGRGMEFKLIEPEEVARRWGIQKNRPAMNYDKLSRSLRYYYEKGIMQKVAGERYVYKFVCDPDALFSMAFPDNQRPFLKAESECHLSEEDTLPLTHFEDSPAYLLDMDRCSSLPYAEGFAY
In short: as §1

HSF1 = HSF1 (Homo sapiens, UniProt Q00613 1-529); settings: protein: recombinant; tags: N-terminal GST; chain copies: 3; dsDNA, one strand shown
HSF1, sequence (Q00613 whole entry): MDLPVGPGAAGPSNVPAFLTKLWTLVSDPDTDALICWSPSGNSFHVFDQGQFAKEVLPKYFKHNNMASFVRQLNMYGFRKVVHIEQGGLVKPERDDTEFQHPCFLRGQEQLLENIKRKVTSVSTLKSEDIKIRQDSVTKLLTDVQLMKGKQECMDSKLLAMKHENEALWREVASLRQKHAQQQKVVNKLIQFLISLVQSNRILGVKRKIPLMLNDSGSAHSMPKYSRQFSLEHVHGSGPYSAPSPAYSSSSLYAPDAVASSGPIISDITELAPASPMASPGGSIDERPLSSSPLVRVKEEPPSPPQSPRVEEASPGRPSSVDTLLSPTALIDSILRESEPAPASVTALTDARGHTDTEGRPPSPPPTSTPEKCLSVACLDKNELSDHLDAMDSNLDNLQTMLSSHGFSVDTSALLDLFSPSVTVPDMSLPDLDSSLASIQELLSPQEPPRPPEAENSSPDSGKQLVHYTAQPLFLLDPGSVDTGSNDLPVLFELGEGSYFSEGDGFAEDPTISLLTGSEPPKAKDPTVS
In short: as §1

SPIC = molecular target: T8, SPIC (Homo sapiens, UniProt Q8N5J4 1-248); settings: protein: recombinant; tags: N-terminal GST; dsDNA, one strand shown
T8 sequence: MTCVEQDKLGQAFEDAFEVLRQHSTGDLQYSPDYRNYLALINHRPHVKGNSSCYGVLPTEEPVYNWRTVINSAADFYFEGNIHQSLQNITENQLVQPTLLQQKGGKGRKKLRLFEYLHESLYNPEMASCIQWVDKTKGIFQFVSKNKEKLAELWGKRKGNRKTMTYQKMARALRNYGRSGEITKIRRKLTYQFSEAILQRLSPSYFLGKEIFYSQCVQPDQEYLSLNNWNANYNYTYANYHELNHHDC
In short: as §1

ELF4 = ELF4 (Homo sapiens, UniProt Q99607 1-663); settings: protein: recombinant; tags: N-terminal GST; dsDNA, one strand shown
ELF4, sequence (Q99607 whole entry): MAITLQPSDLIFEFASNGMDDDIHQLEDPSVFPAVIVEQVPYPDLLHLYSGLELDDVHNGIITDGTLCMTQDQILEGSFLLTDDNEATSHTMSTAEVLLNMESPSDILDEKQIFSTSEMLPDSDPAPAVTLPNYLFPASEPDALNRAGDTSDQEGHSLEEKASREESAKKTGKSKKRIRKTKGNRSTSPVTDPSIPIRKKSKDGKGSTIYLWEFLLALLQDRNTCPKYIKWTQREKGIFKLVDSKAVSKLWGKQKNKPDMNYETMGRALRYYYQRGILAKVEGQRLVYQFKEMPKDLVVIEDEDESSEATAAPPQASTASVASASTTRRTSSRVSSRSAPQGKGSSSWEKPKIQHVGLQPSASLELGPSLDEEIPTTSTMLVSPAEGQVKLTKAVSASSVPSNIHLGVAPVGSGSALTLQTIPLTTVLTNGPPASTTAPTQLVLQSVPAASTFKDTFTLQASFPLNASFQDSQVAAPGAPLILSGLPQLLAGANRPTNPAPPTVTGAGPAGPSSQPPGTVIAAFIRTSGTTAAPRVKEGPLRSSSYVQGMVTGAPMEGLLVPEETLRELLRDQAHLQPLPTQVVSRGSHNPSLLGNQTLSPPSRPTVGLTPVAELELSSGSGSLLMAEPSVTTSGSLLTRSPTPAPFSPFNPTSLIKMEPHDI
In short: as §1

ELK4 = molecular target: T9, ELK4 (Homo sapiens, UniProt P28324-2 1-405); settings: protein: recombinant; tags: N-terminal GST; dsDNA, one strand shown
T9 sequence: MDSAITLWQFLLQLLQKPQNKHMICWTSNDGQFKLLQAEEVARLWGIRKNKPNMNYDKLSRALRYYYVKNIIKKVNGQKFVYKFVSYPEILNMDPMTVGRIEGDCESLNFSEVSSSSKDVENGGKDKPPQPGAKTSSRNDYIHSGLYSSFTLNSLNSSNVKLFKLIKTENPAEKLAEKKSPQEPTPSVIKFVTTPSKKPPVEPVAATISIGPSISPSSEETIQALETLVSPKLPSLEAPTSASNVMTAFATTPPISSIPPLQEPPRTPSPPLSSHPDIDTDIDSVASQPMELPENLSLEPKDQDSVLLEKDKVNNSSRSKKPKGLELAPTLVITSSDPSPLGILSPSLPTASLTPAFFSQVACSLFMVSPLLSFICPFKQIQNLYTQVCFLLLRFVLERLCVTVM
In short: as §1

ETV2 = molecular target: T10, ETV2 (Homo sapiens, UniProt O00321 1-342); settings: protein: recombinant; tags: N-terminal GST; dsDNA, one strand shown
T10 sequence: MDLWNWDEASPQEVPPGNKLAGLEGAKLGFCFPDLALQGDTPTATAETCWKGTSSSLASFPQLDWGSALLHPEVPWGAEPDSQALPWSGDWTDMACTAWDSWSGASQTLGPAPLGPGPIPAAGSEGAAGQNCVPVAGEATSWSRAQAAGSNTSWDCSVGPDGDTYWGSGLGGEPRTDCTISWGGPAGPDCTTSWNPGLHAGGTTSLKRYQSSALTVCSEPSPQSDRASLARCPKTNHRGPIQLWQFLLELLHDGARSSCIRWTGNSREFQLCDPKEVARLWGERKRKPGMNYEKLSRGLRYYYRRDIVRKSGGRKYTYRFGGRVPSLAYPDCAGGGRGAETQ
In short: as §1

ELF3 = molecular target: T11, ELF3 (Homo sapiens, UniProt P78545 1-371); settings: protein: recombinant; tags: N-terminal GST; dsDNA, one strand shown
T11 sequence: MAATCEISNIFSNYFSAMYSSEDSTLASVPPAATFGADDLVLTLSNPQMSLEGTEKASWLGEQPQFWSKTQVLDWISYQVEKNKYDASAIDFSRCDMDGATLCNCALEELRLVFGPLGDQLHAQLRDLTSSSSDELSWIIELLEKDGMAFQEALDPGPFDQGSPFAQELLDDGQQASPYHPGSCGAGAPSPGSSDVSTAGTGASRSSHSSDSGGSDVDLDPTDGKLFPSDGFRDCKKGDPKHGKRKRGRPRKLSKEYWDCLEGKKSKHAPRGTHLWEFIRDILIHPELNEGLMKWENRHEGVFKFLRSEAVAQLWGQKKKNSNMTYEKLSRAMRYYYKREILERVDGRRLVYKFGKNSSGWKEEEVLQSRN
In short: as §1

ETV1 = ETV1 (Homo sapiens, UniProt P50549 1-477); settings: protein: recombinant; tags: N-terminal GST; dsDNA, one strand shown
ETV1, sequence (P50549 whole entry): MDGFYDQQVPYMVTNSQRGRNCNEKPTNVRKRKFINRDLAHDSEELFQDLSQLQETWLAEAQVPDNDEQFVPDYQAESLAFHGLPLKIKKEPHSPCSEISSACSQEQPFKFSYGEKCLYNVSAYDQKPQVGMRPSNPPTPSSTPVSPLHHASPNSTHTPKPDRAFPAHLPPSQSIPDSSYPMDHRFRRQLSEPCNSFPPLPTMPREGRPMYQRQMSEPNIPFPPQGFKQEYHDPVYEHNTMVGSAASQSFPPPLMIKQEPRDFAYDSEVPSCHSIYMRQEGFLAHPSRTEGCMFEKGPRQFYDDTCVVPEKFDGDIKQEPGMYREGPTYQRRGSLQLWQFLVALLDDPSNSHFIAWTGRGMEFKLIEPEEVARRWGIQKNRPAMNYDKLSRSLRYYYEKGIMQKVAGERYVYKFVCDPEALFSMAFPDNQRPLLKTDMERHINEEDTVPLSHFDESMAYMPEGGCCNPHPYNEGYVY
In short: as §1

AGTTTC
binding signal (FLI1): 1.23 fold enrichment (6-mer frequency, TF over GST control)
binding signal (ELK1): 1.28 fold enrichment (6-mer frequency, TF over GST control)
binding signal (GABPA): 1.29 fold enrichment (6-mer frequency, TF over GST control)
binding signal (ERG): 1.3 fold enrichment (6-mer frequency, TF over GST control)
binding signal (ELF1): 1.27 fold enrichment (6-mer frequency, TF over GST control)
binding signal (EHF): 1.34 fold enrichment (6-mer frequency, TF over GST control)
binding signal (SPI1): 1.22 fold enrichment (6-mer frequency, TF over GST control)
binding signal (SPIB): 1.24 fold enrichment (6-mer frequency, TF over GST control)
binding signal (ELK3): 1.46 fold enrichment (6-mer frequency, TF over GST control)
binding signal (FEV): 1.23 fold enrichment (6-mer frequency, TF over GST control)
binding signal (ETV5): 1.33 fold enrichment (6-mer frequency, TF over GST control)
binding signal (HSF1): 1.38 fold enrichment (6-mer frequency, TF over GST control)
binding signal (SPIC): 1.16 fold enrichment (6-mer frequency, TF over GST control)
binding signal (ELF4): 1.2 fold enrichment (6-mer frequency, TF over GST control)
binding signal (ELK4): 1.13 fold enrichment (6-mer frequency, TF over GST control)
binding signal (ETV2): 1.21 fold enrichment (6-mer frequency, TF over GST control)
binding signal (ELF3): 1.14 fold enrichment (6-mer frequency, TF over GST control)
binding signal (ETV1): 1.29 fold enrichment (6-mer frequency, TF over GST control)
